Values joined by “and” are separate entries in the source; they are usually repeats but may differ in a detail not shown here. Equal values may be shown once. Records with an inconclusive call do not appear. Active and inactive are the calls of the source. Unless noted, calls come from the whole dose curve.
Tests used:
[1] = target: Peroxisome proliferator-activated receptor gamma (Homo sapiens) (UniProt P37231); assay: qHTS assay for small molecule agonists of peroxisome proliferator-activated receptor gamma signaling (AID 588536; active = well fitted curve in the direction sought with a large enough effect in the signal ratio, with a control signal flat, not every such curve was filed as active; the % refers to the signal ratio;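 note: 0% = DMSO basal wells and 100% = rosiglitazone at 2 µM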)
Summary of the method: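 Compound treatment: 16 h, 37 C, HEK293 GeneBLAzer cells. Detection: CCF4, 2 h RT. Values: Hill-fit EC50, efficacy as % of 2 uM rosiglitazone.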

[2] = target: Peroxisome proliferator-activated receptor gamma (Homo sapiens) (UniProt P37231); assay: qHTS assay for small molecule antagonists of peroxisome proliferator-activated receptor gamma signaling (AID 588537; active = well fitted inhibition curve with a large enough effect in the signal ratio, with a control signal flat, not every such curve was filed as active; the % refers to the signal ratio;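 note: reporter cells co-stimulated with 50 nM rosiglitazone agonist during compound treatment; % of control where 0% means no effect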)
Summary of the method: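 Antagonist-mode β-lactamase reporter screen run as a titration series. HEK293 PPARγ-UAS-bla cells are stimulated with rosiglitazone (50 nM final) for 16 h, then CCF4 is read at 460/530 nm. Data are scaled between DMSO and rosiglitazone and fitted to the Hill equation.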

[3] = target: Vitamin D3 receptor (Homo sapiens) (UniProt P11473); assay: qHTS assay for small molecule antagonists of vitamin D receptor signaling (AID 588541);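 note: receptor activated by calcitriol during compound treatment; % is set by controls: 0 for no effect and ±100 for the full control effect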
Summary of the method: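 Antagonist-mode beta-lactamase reporter assay: HEK293T VDR-UAS-bla cells were exposed to titrated compound alongside 1-alpha,25-dihydroxyvitamin D3 at 3 nM final for 16 h. Values were normalized to the 50 nM agonist control and DMSO basal, with IC50 and efficacy from Hill equation fits.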

[4] = target: Vitamin D3 receptor (Homo sapiens) (UniProt P11473); assay: qHTS assay for small molecule agonists of vitamin D receptor signaling (AID 588543);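 note: 0% = DMSO basal and 100% = reference agonist control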
Summary of the method: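 Reporter cells (HEK293T, VDR-UAS-bla) were seeded in medium with 2% charcoal-stripped serum and incubated 5 h, then compounds in concentration series were added for 16 h at 37 °C. Stimulation was scaled between DMSO basal and 50 nM 1α,25-dihydroxyvitamin D3.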

[5] = qHTS assay for small molecule agonists of retinoid X receptor alpha signaling (AID 588544); conditions: HEK293T RXRa-UAS-bla, beta-lactamase reporter, 18 h; 530 nm emission
[6] = target: Retinoic acid receptor RXR-alpha (Homo sapiens) (UniProt P19793); assay: as above
[7] = qHTS assay for small molecule antagonists of retinoid X receptor alpha signaling (AID 588546; active = well fitted inhibition curve with a large enough effect in the signal ratio, with a control signal flat, not every such curve was filed as active; the % refers to the signal ratio;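 note: cells stimulated with 9-cis-retinoic acid as agonist; % is set by controls: 0 for no effect and ±100 for the full control effect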); conditions: HEK293T RXRa-UAS-bla, beta-lactamase ratio, antagonist mode; measured here: W530 green channel, cytotoxicity proxy
Summary of the method: (§1)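 Beta-lactamase reporter inhibition, read as CCF4 fluorescence ratio (ex 405, em 460/530 nm) after 2 h at RT. HEK293T UAS-bla cells, 2500/well, were stimulated with 9-cis-RA at 500 or 100 nM final alongside test compound for 18 h at 37 C.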

[8] = target: Retinoic acid receptor RXR-alpha (Homo sapiens) (UniProt P19793); assay: as above; conditions: HEK293T RXRa-UAS-bla, beta-lactamase ratio, antagonist mode
Summary of the method: as §1

[9] = target: Voltage-gated inwardly rectifying potassium channel KCNH2 (Homo sapiens) (UniProt Q12809); assay: qHTS Assay for Small Molecule Inhibitors of the Human hERG Channel Activity (AID 588834; active = well fitted curve in the direction sought with a large enough effect; an effect the other way counts as inactive or inconclusive;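 note: top concentration of the series differs between compounds; % is set by controls: 0 for no effect and ±100 for the full control effect; lower thallium flux fluorescence means stronger hERG block; nearly all actives have a fitted effect of over 50% in size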)
Summary of the method: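 Step 1: BacMam hERG transduction of U2OS, 4 hrs RT. Step 2: overnight 37 °C, plate 2000 cells/well, 4 hr. Step 3: FluxOR load, compound 10 min, stimulate, read fluorescence.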

[10] = S16 Schwann cell viability assay (CellTiter-Glo assay) (AID 624031; active = well fitted curve in the direction sought with a large enough effect; an effect the other way counts as inactive or inconclusive;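 note: cellular ATP luminescence as a viability measure; plate controls were DMSO-treated cells for no effect and cell-free wells for full effect; nearly all actives have a fitted effect of over 70% in size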)
Summary of the method: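 Native S16 rat Schwann cells in DMEM/10% FBS without phenol red were incubated overnight, then exposed to compounds for 24 h at 37 °C/5% CO2. Viability was read as ATP luminescence (CellTiter-Glo), normalized to no-cell wells and DMSO (0%).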

[11] = S16 Schwann cell PMP22 intronic element firefly luciferase assay (AID 624032; active = well fitted curve in the direction sought with a large enough effect; an effect the other way counts as inactive or inconclusive;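 note: plate controls were DMSO for no effect and PTC124 positive control mean for full effect; nearly all actives have a fitted effect of over 30% in size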)
Summary of the method: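 Luciferase reporter of PMP22 intronic-element expression in stably transfected S16 rat Schwann cells, read by ONE-Glo luminescence after 24 h compound exposure at 37 C. Activity scaled between DMSO (0%) and positive-control PTC124; concentration-effect curves quality-classified.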

[12] = target: Thyroid hormone receptor beta (Homo sapiens) (UniProt P10828); assay: qHTS assay for small molecule agonists of thyroid hormone receptor beta signaling (AID 588545);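 note: 0% = DMSO only and 100% = 10 nM T3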
Summary of the method: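 TR-UAS-bla GripTite HEK 293 cells (2500/well, medium with 2% charcoal/dextran FBS) were treated in agonist mode for 18 h at 37 C, titrated. Beta-lactamase was read by CCF4 ratio after 2 h; normalized to 10 nM T3 (100%) and DMSO, Hill-fitted for EC50 and efficacy.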

[13] = target: Thyroid hormone receptor beta (Homo sapiens) (UniProt P10828); assay: qHTS assay for small molecule antagonists of thyroid hormone receptor beta signaling (AID 588547; active = well fitted inhibition curve with a large enough effect in the signal ratio, with a control signal flat, not every such curve was filed as active; the % refers to the signal ratio;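 note: cells stimulated with 0.4 nM T3 agonist during compound exposure; % is set by controls: 0 for no effect and ±100 for the full control effect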); conditions: TR-UAS-bla HEK293, beta-lactamase ratio, antagonist mode, 18 h
Summary of the method: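 Inhibition of T3-driven (0.4nM final) beta-lactamase reporter activity was measured over 0.59 nM to 92 uM compound after 18 h at 37 C. The cells were GripTite HEK293 TR-UAS-bla in charcoal/dextran-stripped serum, with CCF4 ratio read-out and IC50 from Hill fits.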

[14] = target: Luciferin 4-monooxygenase (Photinus pyralis) (UniProt P08659); assay: Biochemical firefly luciferase enzyme assay for NPC (AID 624030; active = well fitted curve in the direction sought with a large enough effect; an effect the other way counts as inactive or inconclusive;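 note: purified P. pyralis luciferase at 10 nM with luciferin and ATP substrate; 0% = DMSO and -100% = full luciferase inhibition by PTC124 control; nearly all actives have a fitted effect of over 70% in size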)
Summary of the method: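 Direct inhibition of firefly luciferase enzyme (10 nM final, 50 mM Tris Acetate) assessed by luminescence within 5 minutes. Percent activity scaled between DMSO and PTC124 positive control, with concentration-effect curves classified by fit quality and response.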

[15] = S16 Schwann cell PMP22 intronic element beta-lactamase assay (AID 624044); conditions: S16 rat Schwann cells, PMP22 element beta-lactamase FRET, 24 h; ratio activity, negative = inhibition: at 38.3 µM (top of the series) unless noted;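 note: 0% = DMSO and -100% = potassium clavulanate positive control; nearly all actives have a fitted effect of over 15% in size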
Summary of the method: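 Beta-lactamase reporter under a PMP22 intronic regulatory element in stable S16 rat Schwann cells; 24 h compound exposure. 460 nm blue signal normalized between DMSO (0%) and potassium clavulanate, with 535 nm FRET tracking viability; curves classed by r2 and response.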

Retinoic acid receptor RXR-alpha (Homo sapiens), sequence (P19793 whole entry, looked up): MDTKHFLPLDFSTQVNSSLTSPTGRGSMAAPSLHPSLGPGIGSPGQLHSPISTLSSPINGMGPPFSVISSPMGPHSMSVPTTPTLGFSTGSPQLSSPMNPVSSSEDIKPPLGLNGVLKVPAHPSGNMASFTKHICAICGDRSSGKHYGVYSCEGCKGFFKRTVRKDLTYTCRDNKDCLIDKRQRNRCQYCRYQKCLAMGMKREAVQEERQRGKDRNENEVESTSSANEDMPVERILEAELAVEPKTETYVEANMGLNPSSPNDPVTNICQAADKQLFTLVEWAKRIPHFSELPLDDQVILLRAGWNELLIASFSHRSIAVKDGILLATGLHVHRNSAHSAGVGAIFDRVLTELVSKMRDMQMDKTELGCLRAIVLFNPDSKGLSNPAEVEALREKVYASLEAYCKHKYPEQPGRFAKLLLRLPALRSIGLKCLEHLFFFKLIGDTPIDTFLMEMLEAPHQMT
Peroxisome proliferator-activated receptor gamma (Homo sapiens), sequence (P37231 whole entry, looked up): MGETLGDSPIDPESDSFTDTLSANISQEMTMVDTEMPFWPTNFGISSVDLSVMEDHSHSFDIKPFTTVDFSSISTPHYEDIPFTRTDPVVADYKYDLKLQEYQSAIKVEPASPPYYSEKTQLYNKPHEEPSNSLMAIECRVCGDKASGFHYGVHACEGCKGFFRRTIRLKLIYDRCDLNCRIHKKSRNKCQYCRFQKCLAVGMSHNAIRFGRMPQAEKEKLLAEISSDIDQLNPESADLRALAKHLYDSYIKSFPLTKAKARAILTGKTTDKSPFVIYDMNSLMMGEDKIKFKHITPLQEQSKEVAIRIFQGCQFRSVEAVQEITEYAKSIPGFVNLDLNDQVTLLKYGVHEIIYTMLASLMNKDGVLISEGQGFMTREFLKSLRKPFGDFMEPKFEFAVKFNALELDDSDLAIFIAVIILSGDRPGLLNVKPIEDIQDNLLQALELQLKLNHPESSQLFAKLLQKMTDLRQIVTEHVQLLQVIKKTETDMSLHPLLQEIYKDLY
Thyroid hormone receptor beta (Homo sapiens), sequence (P10828 whole entry, looked up): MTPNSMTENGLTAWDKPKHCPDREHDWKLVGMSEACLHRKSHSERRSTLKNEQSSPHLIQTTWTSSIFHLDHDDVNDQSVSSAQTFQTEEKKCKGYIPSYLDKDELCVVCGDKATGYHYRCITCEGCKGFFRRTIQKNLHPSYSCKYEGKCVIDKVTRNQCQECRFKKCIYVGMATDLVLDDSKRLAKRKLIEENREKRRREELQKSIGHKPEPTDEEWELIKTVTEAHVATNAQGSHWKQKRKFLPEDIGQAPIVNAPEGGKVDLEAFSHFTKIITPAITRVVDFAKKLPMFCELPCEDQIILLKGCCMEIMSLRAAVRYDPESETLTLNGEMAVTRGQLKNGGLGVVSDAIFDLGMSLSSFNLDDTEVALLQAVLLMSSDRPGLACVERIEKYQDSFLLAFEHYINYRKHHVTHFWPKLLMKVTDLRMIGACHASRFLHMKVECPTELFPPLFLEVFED
Voltage-gated inwardly rectifying potassium channel KCNH2 (Homo sapiens), sequence (Q12809 whole entry, looked up): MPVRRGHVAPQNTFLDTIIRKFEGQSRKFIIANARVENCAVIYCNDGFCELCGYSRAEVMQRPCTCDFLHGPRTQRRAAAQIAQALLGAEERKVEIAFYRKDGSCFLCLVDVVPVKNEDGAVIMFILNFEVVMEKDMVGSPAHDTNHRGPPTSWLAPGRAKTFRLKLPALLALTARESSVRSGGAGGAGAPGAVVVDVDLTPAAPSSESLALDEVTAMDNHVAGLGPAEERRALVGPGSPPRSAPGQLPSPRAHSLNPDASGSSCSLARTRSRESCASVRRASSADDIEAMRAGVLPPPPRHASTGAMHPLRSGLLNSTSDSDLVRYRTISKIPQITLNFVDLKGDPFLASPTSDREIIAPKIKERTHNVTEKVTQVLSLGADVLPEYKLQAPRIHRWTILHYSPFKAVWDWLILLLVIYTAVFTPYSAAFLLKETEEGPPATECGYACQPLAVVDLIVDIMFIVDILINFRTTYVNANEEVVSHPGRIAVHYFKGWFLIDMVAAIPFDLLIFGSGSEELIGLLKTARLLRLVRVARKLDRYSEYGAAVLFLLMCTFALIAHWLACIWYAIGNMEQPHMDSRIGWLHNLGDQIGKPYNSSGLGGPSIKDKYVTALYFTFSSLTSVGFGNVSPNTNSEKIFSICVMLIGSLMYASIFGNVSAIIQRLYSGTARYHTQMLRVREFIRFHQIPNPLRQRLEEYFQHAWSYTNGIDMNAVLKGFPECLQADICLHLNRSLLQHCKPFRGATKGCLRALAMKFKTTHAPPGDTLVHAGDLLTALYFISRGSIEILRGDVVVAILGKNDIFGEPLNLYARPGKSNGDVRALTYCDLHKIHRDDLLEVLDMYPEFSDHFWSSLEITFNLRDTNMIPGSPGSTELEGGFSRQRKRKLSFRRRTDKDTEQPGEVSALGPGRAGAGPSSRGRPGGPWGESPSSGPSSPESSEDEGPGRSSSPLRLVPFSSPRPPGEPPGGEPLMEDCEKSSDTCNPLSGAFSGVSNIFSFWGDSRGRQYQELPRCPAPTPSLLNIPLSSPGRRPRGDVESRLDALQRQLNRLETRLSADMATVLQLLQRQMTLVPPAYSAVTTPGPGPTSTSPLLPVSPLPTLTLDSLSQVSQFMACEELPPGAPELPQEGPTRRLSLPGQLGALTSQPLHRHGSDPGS
Luciferin 4-monooxygenase (Photinus pyralis), sequence (P08659 whole entry, looked up): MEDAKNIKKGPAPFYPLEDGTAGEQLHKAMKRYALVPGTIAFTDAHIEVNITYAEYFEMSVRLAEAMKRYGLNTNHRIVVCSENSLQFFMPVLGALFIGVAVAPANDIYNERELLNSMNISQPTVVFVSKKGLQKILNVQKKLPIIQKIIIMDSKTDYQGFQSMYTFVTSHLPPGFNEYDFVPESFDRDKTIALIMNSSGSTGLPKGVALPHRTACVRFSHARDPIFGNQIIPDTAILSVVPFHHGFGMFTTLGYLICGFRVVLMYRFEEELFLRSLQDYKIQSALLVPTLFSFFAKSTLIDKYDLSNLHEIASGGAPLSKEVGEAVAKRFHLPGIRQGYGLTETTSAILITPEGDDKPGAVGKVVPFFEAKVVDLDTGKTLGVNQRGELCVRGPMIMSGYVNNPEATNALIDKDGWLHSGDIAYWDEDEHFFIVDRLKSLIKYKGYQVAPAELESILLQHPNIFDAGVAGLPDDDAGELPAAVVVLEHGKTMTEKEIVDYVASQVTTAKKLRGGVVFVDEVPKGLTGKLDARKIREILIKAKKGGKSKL
Vitamin D3 receptor (Homo sapiens), sequence (P11473 whole entry, looked up): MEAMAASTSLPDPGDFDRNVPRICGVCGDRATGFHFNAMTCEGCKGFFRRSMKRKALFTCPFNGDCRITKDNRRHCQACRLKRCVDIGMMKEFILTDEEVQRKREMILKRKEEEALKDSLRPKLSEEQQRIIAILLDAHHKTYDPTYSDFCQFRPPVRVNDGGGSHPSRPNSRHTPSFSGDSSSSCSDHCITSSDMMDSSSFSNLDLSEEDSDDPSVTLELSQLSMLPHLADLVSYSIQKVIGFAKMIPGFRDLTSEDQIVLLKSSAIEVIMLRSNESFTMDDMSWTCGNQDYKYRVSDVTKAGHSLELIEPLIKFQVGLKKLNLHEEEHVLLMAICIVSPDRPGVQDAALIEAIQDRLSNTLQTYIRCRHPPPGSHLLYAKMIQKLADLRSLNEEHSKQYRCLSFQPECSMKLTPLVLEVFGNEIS

OCCOCCOCCO
-16.7% and -5.33%: max response [7]
inactive: outcome [1] | outcome [2] | outcome [3] | outcome [4] | outcome [6] | max response [8] 0.587% and -7.45% | Potency [9] | Potency [10] | Potency [11]
-8.79% and -11.6%: max response [5]

CC(C)[C@@H]1CC[C@@H](C)C[C@H]1O
inactive: outcome [1] | outcome [2] | outcome [3] | outcome [4] | outcome [6] | outcome [12] | Potency [9]
-16.2%: max response [5]

CC(C)O
-15.1%: max response [7]
-10.8%: max response [5]
inactive: outcome [1] | outcome [3] | outcome [4] | outcome [6] | max response [8] 36.2% | activity change % (negative = inhibition) [13] -11% | Potency [9] | Potency [14] | Potency [10] | Potency [11] | ratio activity, negative = inhibition [15] -7.58%

O=C(OCc1ccccc1)c1ccc(O)cc1
inactive: outcome [1] | outcome [2] | outcome [12] | max response [8] -35.8% | activity change % (negative = inhibition) [13] 27.2% | Potency [9] | Potency [10] | Potency [11] | ratio activity, negative = inhibition [15] -2.42%
-3.09%: max response [7]

CC(C)CCC[C@@H](C)[C@H]1CC[C@H]2[C@@H]3CC=C4C[C@@H](O)CC[C@]4(C)[C@H]3CC[C@]12C
11.8%: max response [7]
inactive: outcome [1] | outcome [2] | outcome [4] | outcome [12] | max response [8] -19.4% | activity change % (negative = inhibition) [13] -1.74% | Potency [9] | Potency [10] | Potency [11] | ratio activity, negative = inhibition [15] 7.26%

CO
-6.65%: max response [7]
inactive: outcome [1] | outcome [3] | outcome [4] | outcome [6] | outcome [12] | max response [8] -0.242% | activity change % (negative = inhibition) [13] 0.348% | Potency [9] | Potency [14] | Potency [10] | Potency [11] | ratio activity, negative = inhibition [15] 1.83%
-9.41%: max response [5]

C=CC(C)(O)CC/C=C(\C)CCC=C(C)C (centres undefined)
active: ratio activity, negative = inhibition [15] -13.1%
4.32%: max response [5]
-3.85%: max response [7]
inactive: outcome [1] | outcome [2] | outcome [6] | outcome [12] | max response [8] 13.1% | Potency [9] | Potency [14] | Potency [10] | Potency [11]

C/C=C/C=C/C(=O)O
-4.17%: max response [7]
-7.77%: max response [5]
inactive: outcome [1] | outcome [3] | outcome [4] | outcome [6] | outcome [12] | max response [8] 25.3% | activity change % (negative = inhibition) [13] 1.05% | Potency [9] | Potency [14] | Potency [10] | Potency [11]

c1ccc2ccccc2c1
inactive: outcome [1] | outcome [2] | outcome [3] | outcome [4] | outcome [6] | outcome [12] | max response [8] 0.585% and 18.2% | activity change % (negative = inhibition) [13] 2.25% and -17.5% | Potency [9] | Potency [14] | Potency [10] | Potency [11]
-9.07% and -13.7%: max response [7]
-8.1% and -18.9%: max response [5]

O=P(O)(O)O
6.72%: max response [7]
-7.11%: max response [5]
inactive: outcome [1] | outcome [2] | outcome [3] | outcome [4] | outcome [6] | max response [8] 2.87% | activity change % (negative = inhibition) [13] -9.56% | Potency [9] | Potency [14] | Potency [10] | Potency [11] | ratio activity, negative = inhibition [15] 2.1%

Nc1ncnc2c1ncn2[C@H]1CC[C@@H](CO)O1
inactive: outcome [1] | outcome [2] | outcome [3] | outcome [4] | outcome [6] | outcome [12] | max response [8] -6.41% | activity change % (negative = inhibition) [13] -11% and 4.8% | Potency [9] | Potency [10] | Potency [11]
0.911%: max response [7]
11.3% and 13.8%: max response [5]

OCC(O)CO
-13.7% and 0.479%: max response [5]
inactive: outcome [1] | outcome [2] | outcome [3] | outcome [4] | outcome [6] | outcome [12] | max response [8] 0.797% and 12.5% | activity change % (negative = inhibition) [13] -5.42% and 3.32% | Potency [9] | Potency [14] | Potency [11] | ratio activity, negative = inhibition [15] 2.96%
-6.53% and 10.4%: max response [7]

CC1=CC(=O)NS(=O)(=O)O1
-6.4% and -5.89%: max response [7]
inactive: outcome [1] | outcome [2] | outcome [3] | outcome [4] | outcome [6] | outcome [12] | max response [8] -5.24% and 0.185% | activity change % (negative = inhibition) [13] 2.81% | Potency [9] | Potency [14] | Potency [10] | Potency [11] | ratio activity, negative = inhibition [15] 1.96%
-7.78%: max response [5]

Cc1ccc(S(=O)(=O)NCl)cc1
inactive: outcome [1] | outcome [2] | outcome [6] | outcome [12] | max response [8] 17.1% | activity change % (negative = inhibition) [13] 3.3% | Potency [9] | Potency [14] | Potency [10] | Potency [11]
-12.9%: max response [7]
-13.1%: max response [5]

CO/N=C(/C(=O)N[C@@H]1C(=O)N2C(C(=O)O)=C(COC(N)=O)CS[C@H]12)c1ccco1
-14%: max response [5]
inactive: outcome [1] | outcome [3] | outcome [4] | outcome [6] | outcome [12] | max response [8] -5.55% | activity change % (negative = inhibition) [13] -0.0158% | Potency [9] | Potency [14] | Potency [10] | Potency [11] | ratio activity, negative = inhibition [15] 0.236%
-0.122%: max response [7]

NCCO/C=C/[C@H](N)C(=O)O
inactive: outcome [1] | outcome [2] | outcome [6] | outcome [12] | max response [8] -9.4% | activity change % (negative = inhibition) [13] 19.7% | Potency [9] | Potency [14] | Potency [10] | Potency [11] | ratio activity, negative = inhibition [15] 0.236%
-8.31%: max response [7]
-3.57%: max response [5]

Nc1nccs1
-5.85%: max response [7]
inactive: outcome [1] | outcome [3] | outcome [4] | outcome [6] | outcome [12] | max response [8] 4.13% | activity change % (negative = inhibition) [13] 8.98% | Potency [9] | Potency [14] | Potency [10] | Potency [11]
-14.1%: max response [5]

— PubChem BioAssay (NCATS)
